Compound activity (PubChem BioAssay)
PolyA inh: polyadenylation inhibitors in yeast reporter cells, primary screen, luminescence, S. cerevisiae; activity score, % at 12 µM; S. cerevisiae SKY197-pL101 polyadenylation reporter, beta-gal luminescence; efflux-impaired pdr1/pdr3 knockout yeast; score 100 = 6 SD above DMSO; 300,000 tested, 0.02% active;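 active = lowest replicate activity score at least 50, where 100 means six control SD above control mean; inconclusive = lowest score under 50 but half or more replicates reach 50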;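 also: yeast exposed to compound for 9 h at 30 °C; higher score means more reporter readthrough which indicates perturbed polyadenylation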
ZTA DNA inh: ZTA (EBV) inhibition in EBNA-1 counter-screen; P03206; ZTA-DNA binding, fluorescence polarization; 320,000 tested, 0.15% active; inhibition, % at 11 µM; in the data active = inhibition above about 33%
Target sequence (P03206 whole entry, looked up): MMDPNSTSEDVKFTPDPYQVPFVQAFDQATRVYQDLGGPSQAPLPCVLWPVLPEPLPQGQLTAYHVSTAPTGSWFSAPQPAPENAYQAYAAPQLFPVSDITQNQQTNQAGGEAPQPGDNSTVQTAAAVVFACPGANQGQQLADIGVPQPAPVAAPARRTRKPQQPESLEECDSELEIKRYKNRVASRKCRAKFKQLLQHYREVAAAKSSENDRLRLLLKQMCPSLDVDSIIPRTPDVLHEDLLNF
NALP3 yeast inh: NALP3 inflammasome inhibitors in reconstituted yeast, primary screen, luminescence, uHTS; Yeast reconstituted NLRP3/ASC/caspase-1, beta-gal luminescence, 24 h; inhibition, % at 10 µM; 330,000 tested, 0.39% active;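 active = inhibition of 50% or more; inactive = inhibition below 50%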
NALP1 inh: NALP1 inflammasome inhibitors in reconstituted yeast, colorimetric, S. cerevisiae, triplicate retest | 280,000 tested, 0.61% active | S. cerevisiae NALP1/ASC/caspase-1 growth, X-gal OD620, 72 h | inhibition, % at 10 µM; in the data active = inhibition mostly above about 24%, no sharp cut-off; inactive = mostly below about 32%
dFosB activator: activators of delta FosB homodimer, primary screen, biochemical, fluorescence polarization, TAMRA-CDK5 oligo, single point; purified delta FosB; percent of positive-control signal above neutral wells; activation, % at 25 µM; 340,000 tested, 0.99% active; AID 493131, 2011;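 active = mean activation above about 17%, with every replicate also reaching it, limit read from the data, passing the limit was not always enough; inconclusive = only one of the two conditions met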
Target sequence (P13346 whole entry, looked up): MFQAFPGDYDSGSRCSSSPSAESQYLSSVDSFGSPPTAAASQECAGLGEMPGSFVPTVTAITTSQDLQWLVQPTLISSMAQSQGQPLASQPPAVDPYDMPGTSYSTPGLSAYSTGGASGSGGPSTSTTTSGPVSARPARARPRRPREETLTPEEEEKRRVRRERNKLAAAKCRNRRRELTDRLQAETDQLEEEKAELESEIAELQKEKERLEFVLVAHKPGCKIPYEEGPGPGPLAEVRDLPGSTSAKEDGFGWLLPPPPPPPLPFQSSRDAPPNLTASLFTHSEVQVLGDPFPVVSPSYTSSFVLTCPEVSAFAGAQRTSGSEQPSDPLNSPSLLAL
EBNA-1 inhibitor: EBNA-1 DNA-binding inhibitors, primary screen, biochemical, fluorescence polarization; inhibition, % at 14.8 µM; 300,000 tested, 0.34% active; in the data active = inhibition above about 28%
Each line names hits and unclear results; the compound was inactive in the other large screens. Sampled rows, rich in hits. Any-hit rate of the full collection: about 2.2%.

CCc1cc(=O)oc2cc(OC(C)=O)cc(OC(C)=O)c12	NALP1 inh 27.0
Cn1c(C(=O)N2CCN(c3ccc([N+](=O)[O-])cc3)CC2)cc2c(=O)[nH]c3ccccc3c21	dFosB activator 23 (no result: ZTA DNA inh, NALP3 yeast inh, EBNA-1 inhibitor)
COc1ccc(S(=O)(=O)N(CCCN2CCOCC2)Cc2cccc3ccccc23)cc1	NALP1 inh 39
Cc1ccsc1/C=C1/NC(=O)N(Cc2ccc(F)cc2)C1=O	NALP1 inh 34
Cc1cc2nc(-c3ccc(SCC(=O)N4CCc5ccccc54)nc3)[nH]c2cc1C	NALP1 inh 24
COc1ccc(CCNC(=O)c2ccc(OCC(=O)N3CCOCC3)c(OC)c2)cc1OC	NALP1 inh 29.9
CCCOC(=O)c1ccc(NC(=O)c2ccc(Br)o2)cc1	NALP1 inh 61.3
O=C(c1ccc(N2CCOCC2)cc1[N+](=O)[O-])N1CCOCC1	NALP1 inh 33.9
O=C(NC1CCN(S(=O)(=O)c2ccccc2C(F)(F)F)CC1)c1ccco1	none
Cc1cncn1CCc1nc2c3ccccc3nc(SCC(=O)Nc3cccc(Cl)c3)n2n1	none (no result: NALP3 yeast inh)
O=C(Oc1c(CN2CCOCC2)cc(Cl)c2cccnc12)c1cccs1	none
CC(NCC(=O)NC(=O)NC1CCCC1)c1ccc(Cl)cc1Cl (centres undefined)	none (no result: NALP1 inh)
Cc1cccc(N(Cc2ccccc2)C(=O)c2cc(S(=O)(=O)N3CCOCC3)ccc2Cl)c1	none (no result: NALP1 inh)
Cc1cccc(C)c1NC(=O)Cn1c(=O)c2cccn2c2ccccc21	dFosB activator 29.1
COc1ccccc1N1CCN(C(=O)c2oc3c(c2C)C(=O)CC(C)(C)C3)CC1	none
CSc1ccc(CN2CCC(C(=O)NCc3ccc(C)cc3)CC2)cc1	NALP1 inh 25
Cc1cc(C)cc(N(CC(=O)NC(C)(C)C)C(=O)CNC(=O)c2cccs2)c1	none
COc1cc(/C=C2\SC(=S)N(CCC(=O)Nc3ccccc3)C2=O)cc(OC)c1OC	NALP1 inh 28.9
CC1CCN(c2nc(CN3CCCCC3)nc3scc(-c4ccccc4)c23)CC1	NALP1 inh 50.2
O=C(Nc1ccn(CCCN(CCCn2ccc(NC(=O)OCc3ccccc3)nc2=O)CCc2cc3ccccc3[nH]2)c(=O)n1)OCc1ccccc1	dFosB activator 83 (no result: PolyA inh, ZTA DNA inh, NALP3 yeast inh, NALP1 inh, EBNA-1 inhibitor)
CC(C(=O)NCc1ccccc1)N1CCN(c2ccc(F)cc2)CC1 (centres undefined)	none
Cc1cccc(Nc2nc(NCc3ccco3)c3ccccc3n2)c1	dFosB activator 38 (no result: NALP3 yeast inh)
COC(=O)CSC1=C(C#N)C(c2ccc3c(c2)OCO3)C2=C(CCCC2=O)N1 (centres undefined)	none
CC(=O)Nc1ccc2nc(NC(=O)COc3ccccc3C)sc2c1	dFosB activator 20.0
COc1ccc(OC)c(C(=O)NC(CC(N)=O)c2ccc(N3CCN(c4ccccn4)CC3)c([N+](=O)[O-])c2)c1 (centres undefined)	none
COC(=O)c1cc(CSc2nc3ccccc3c(=O)n2C)oc1C	NALP1 inh 24.2
Nc1ccc2cc3[nH]c4cc(N)ccc4c3nc2c1	dFosB activator 67.2 (no result: PolyA inh, ZTA DNA inh, NALP3 yeast inh, NALP1 inh, EBNA-1 inhibitor)
CCCc1cc(=O)oc2c(CN(CC)CC)c(O)c(Cl)cc12	PolyA inh inconclusive, NALP1 inh 35.1
Cc1ccc(NC(=O)CN(C)S(=O)(=O)c2ccc3c(c2)n(C)c(=O)c(=O)n3C)cc1	none
COc1ccc(CCNCC(=O)Nc2ccc(C)c(S(=O)(=O)N(C)C)c2)cc1OC	NALP1 inh 36.2
O=C(O)CCCn1cc(NC(=O)c2cc(F)c(F)cc2Cl)cn1	none
Cc1cccn2c(=O)c3cc(C(=O)NC4CCCCC4)c(=N)n(Cc4ccccc4)c3nc12	dFosB activator 43.1
CC(C)N1CCc2c(sc(NC(=O)c3ccc4ccccc4c3)c2C(N)=O)C1	none
O=C(Cn1c2ccc(F)cc2c2nc3n(c(=O)c21)CCS3)Nc1ccc(Cl)cc1F	dFosB activator 21.0
N#C/C(=C1/C(=O)Nc2ccc(Br)cc21)c1ccccn1	none
Nc1nc(SCC(=O)NCC2CCCO2)[nH]c(=O)c1NC(=O)c1ccc(F)c(F)c1 (centres undefined)	none
CCCCOc1ccc(NC(=O)c2cnc(C)cn2)cc1	NALP1 inh 44.8
Cn1c(SCC(=O)OCc2ccccc2)nnc1-c1ccco1	NALP1 inh 44
CCn1nnc(-c2ccccc2NC(=O)c2ccc(-n3cnnn3)cc2)n1	none
CC(C)=CCOc1c2ccoc2cc2oc(=O)ccc12	PolyA inh 53.5
O=C(CN1C(=O)C(=O)N(C2CCCC2)C1=O)Nc1ccc([N+](=O)[O-])cc1	none (no result: PolyA inh, ZTA DNA inh, NALP1 inh, EBNA-1 inhibitor)
O=C(O)CCCn1cc(NC(=O)c2cccc(F)c2)cn1	NALP1 inh 27
CNC(=O)c1[nH]nc2c1CCc1ccccc1-2	none
C=CCOc1cccc(/C=N/NC(=O)CN2CCCCC2)c1	none
CCCCNC(=O)Nc1ncn[nH]1	NALP1 inh 40
CN1CCc2c(sc(NC(=O)c3ccc(S(=O)(=O)N4CCCC4)cc3)c2C(N)=O)C1	none
COc1cc(/C=C2\SC(=S)N(NC(=O)c3ccc(O)c(OC)c3)C2=O)ccc1O	dFosB activator inconclusive
CC(=O)NC1=C(Nc2ccc(N(C)C)cc2)C(=O)c2ccccc2C1=O	ZTA DNA inh 37.0, EBNA-1 inhibitor 40.5
Cc1cc(NC(=O)c2cc(-c3ccncc3)nc3c(C)cccc23)no1	none
COc1ccc(S(=O)(=O)NCCSCc2ccco2)cc1	NALP1 inh 34
Cc1ccsc1C(=O)NCCc1ccc(S(N)(=O)=O)cc1	none
COc1cc(/C=C2\SC(=S)N(NS(=O)(=O)c3ccccc3)C2=O)ccc1O	PolyA inh 85, dFosB activator 21
CC1CCC2C(=O)N(c3ccc(C(=O)Oc4cccc5cccnc45)cc3)C(=O)C2C1 (centres undefined)	NALP1 inh 71
Cn1nc(C(=O)Nc2cccc(S(N)(=O)=O)c2)c2ccccc2c1=O	NALP1 inh 40
COc1cc(/C=C2/NC(=O)N(CC(=O)Nc3ccc(C)cc3)C2=O)ccc1Oc1ccc([N+](=O)[O-])cn1	dFosB activator 18
COc1ccc2nc3cc(Cl)ccc3c(Nc3cc(C(C)C)c(O)cc3C)c2c1	dFosB activator 89.1
Nc1ccc(-c2nc3ccc(N)cc3[nH]2)cc1	none
O=C1N/C(=C\c2ccsc2)C(=O)N1Cc1ccc(F)cc1	none
Cc1ccccc1OCC(=O)Nc1nnc(-c2ccco2)s1	none
